Screens as filed in PubChem.
The list is not random: actives were taken first. Their share in the collection is about 3.5%.
FBW7 act: activators of human E3 ligase FBW7; 0.13% of 650,000 active; normalized activity (activation), % at 26.1 µM; AlphaScreen FBW7–phospho-cyclin E peptide binding, activator screen; Q969H0; AID 1259310; in the data active = normalized activity above about 1.9%;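 note: purified mutant Fbw7 with reduced substrate affinity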
GPR151 activ: activates the human receptor GPR151; Q8TDV0; PathHunter beta-arrestin GPR151 cells, luminescence; activation, % at 11.2 µM; 1% of 650,000 active; in the data active = activation above about 4.9%;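 note: 0% = median of compound wells and 100% = cells with positive control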
Target sequence (Q8TDV0 whole entry, looked up): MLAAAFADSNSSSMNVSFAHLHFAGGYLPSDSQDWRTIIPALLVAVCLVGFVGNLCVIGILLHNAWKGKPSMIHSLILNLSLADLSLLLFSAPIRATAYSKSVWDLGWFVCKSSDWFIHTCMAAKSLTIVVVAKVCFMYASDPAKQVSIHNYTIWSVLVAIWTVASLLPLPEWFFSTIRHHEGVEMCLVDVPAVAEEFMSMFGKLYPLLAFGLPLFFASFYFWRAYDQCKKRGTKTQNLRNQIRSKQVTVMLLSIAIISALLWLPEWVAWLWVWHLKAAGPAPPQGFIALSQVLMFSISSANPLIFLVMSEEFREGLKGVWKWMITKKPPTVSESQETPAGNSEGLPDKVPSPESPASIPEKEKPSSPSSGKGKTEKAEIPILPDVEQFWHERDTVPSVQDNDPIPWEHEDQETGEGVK
TEAD-YAP block: TEAD-YAP interaction inhibition; HEK-TIYL cells, TEAD-Gal4/YAP UAS-luciferase luminescence; inhibition, % at 9.12 µM; 1.4% of 640,000 active; AID 1259422; in the data active = inhibition above about 32%;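 note: 0% = median of test compound wells and 100% = reference inhibitor wells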
MITF inh: inhibitors of human MITF | O75030 | AlphaScreen MITF homodimerization, bead proximity signal | inhibition, % at 2.6 µM | 0.91% of 650,000 active; in the data active = inhibition above about 50%;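 note: 0% = vehicle wells with protein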
GPR151 confirm: human GPR151 activation, confirmation screen | shares compounds with GPR151 activ | GPR151 PathHunter beta-arrestin cells, luminescence, 90 min; % of EA-reagent control over plate median | activation, % at 11.2 µM | 6,700 tested, under 10 active | AID 1508609;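 active = mean percent activation across replicates above the confirmation screen cutoff of 4.91%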
GPR119 ag: counter-screen for GPR151 activators: effect on human GPR119; GPR119 PathHunter beta-arrestin cells, luminescence, 90 min; 0 = compound-well median, 100 = enzyme-acceptor control; shares compounds with GPR151 activ; 0.3% of 6,700 active; activation, % at 11.2 µM;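 active = mean percent activation in the counterscreen above 29.09%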;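 note: counterscreen on off-target GPR119 to flag nonselective hits from the GPR151 activator screen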
An asterisk follows results filed as active; . = no result given.

SMILES	FBW7 act	GPR151 activ	TEAD-YAP block	MITF inh	GPR151 confirm	GPR119 ag
CC(C)CNC(=O)c1ccc2c(c1)CC(c1nc3ncc(-c4ccnc(N)n4)cc3[nH]1)CO2 (stereo not drawn)	0	2	-3	27	.	.
c1ccc(-c2csc3ncnc(NCc4ccccn4)c23)cc1	0	0	13	-2	.	.
O=S1(=O)CCC(NS(=O)(=O)c2ccc(S(=O)(=O)NC3CC3)cc2)C1 (stereo not drawn)	1	5.2*	-8	-6	-1	-9
COc1ccc(/C=C2/SC(=S)N(N)C2=O)cc1OC	0	2	-11	8	.	.
CC(=O)c1ccc(N2CCN(C(=S)Nc3cccc([N+](=O)[O-])c3)CC2)cc1	0	5.2*	-12	1	0	0
CCCCOc1cccc(C(=O)Nc2ccc3c(c2)OCCO3)c1	0	-1	-21	7	.	.
CN(Cc1nccs1)C(=O)CN1Cc2ccccc2OC(c2ccccc2F)C1 (stereo not drawn)	1	6.6*	2	3	1	12
CC1(C)CC(=O)C=C(NCC2NCCc3ccccc32)C1 (stereo not drawn)	0	4	-4	-6	.	.
CC(C)C(c1nnnn1Cc1ccccc1)N1CCN(C2CCCC2)CC1 (stereo not drawn)	0	9.0*	4	3	-1	-3
COc1ccc(Cl)cc1NC(=O)c1ccc(NC(=O)c2ccccc2C(=O)O)cc1	0	1	-4	0	.	.
O=C(Nc1cccc(-c2nc3ncccc3o2)c1)c1ccc([N+](=O)[O-])cc1Cl	0	0	6	-2	.	.
CCC1CCCCN1C(=O)Cn1c(=O)n(-c2ccc(F)cc2)c(=O)c2sccc21 (stereo not drawn)	0	2	14	-2	.	.
CCOC(=O)c1ccccc1NC(=O)c1sc2ncnc(N3CCN(c4ccccc4)CC3)c2c1C	0	-1	0	19	.	.
O=C(Nc1ccc(-c2cn[nH]c2)cc1)C1CCc2ccccc2C1 (stereo not drawn)	0	5.4*	-4	-5	0	8
O=C(Cn1cc([N+](=O)[O-])cn1)n1cccn1	0	5.5*	-4	-6	-1	-11
O=c1c2ccccc2cnn1Cc1cccc(Br)c1	0	0	-15	7	.	.
CC1=C(c2ccc(C)cc2)S(=O)(=O)N=C1Nc1ccc(Br)cc1F	0	8.7*	-6	1	2	8
COc1cc(C(=O)Nc2ccc(NC(=O)C(C)C)nc2)cc(OC)c1OC	0	0	7	-3	.	.
CCOCCCNc1c(-c2ccccc2)nc2ccc(Br)cn12	0	1	-39	-3	.	.
CCOc1ccccc1C1NC(=O)N(C)C(C)=C1C(=O)OC (stereo not drawn)	0	6.0*	2	5	0	8
O=C(O)c1ccc2c(=O)[nH]c(CSc3nnc(Nc4ccccc4)s3)nc2c1	0	8.4*	8	23	1	6
Cc1[nH]n(-c2ccccc2)c(=O)c1C1Nc2ccccc2C(=O)N1c1ccccc1Cl (stereo not drawn)	0	0	-15	-8	.	.
Oc1ccc(-c2nc(-c3cccc(C(F)(F)F)c3)c(-c3ccccc3)[nH]2)cc1	0	5.8*	12	7	0	-4
O=C1NN(c2ccc(F)cc2)C(=O)/C1=C\c1cccc(Cl)c1Cl	0	5.4*	-4	-13	2	3
CCCn1ncc(CN2CCC(n3nccc3NC(=O)CCc3ccccc3)CC2)c1C	0	6.6*	-4	19	-1	-12
SMILES	FBW7 act	GPR151 activ	TEAD-YAP block	MITF inh	GPR151 confirm	GPR119 ag
COCCn1c(C)cc(C2=NNC(=Nc3cccc(C)c3)SC2)c1C	0	1	25	13	.	.
COc1ccc(OC)c(C(=O)CC2(O)C(=O)Nc3ccc(Br)cc32)c1 (stereo not drawn)	0	5.8*	-17	-3	0	-5
CCOc1ccc2c(c1)ncn2C	0	-1	1	8	.	.
CCC1(CC)NC(=O)N(CC(=O)OCC(=O)NC(=O)c2ccc(Cl)cc2)C1=O	0	0	-5	1	.	.
CC1(C)CC(=O)C2=C(C1)OC1=C(C(=O)CC(C)(C)C1)C2c1cc(C(C)(C)C)c(O)c(C(C)(C)C)c1	0	1	0	8	.	.
Cc1ccnc(NC(=O)Cn2ncc3c2-c2cc(C)ccc2OC3)c1	0	0	-1	-6	.	.
